Experimental data from PubChem BioAssay.
Calls of active or inactive are those of the source.

Experiments:
[1] = E. coli DRC41 culture turbidity changes, primary screen, E. coli filamentation inducer project, strain DRC41, OD650, 48 h (AID 1152);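 further: E. coli MC1000 strain DRC41 lacking acrAB efflux pump and sulA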; conditions: E. coli DRC41 (acrAB sulA), higher = more signal, called active from +8 up or from −8 down
[2] = small-molecule binders of probe aLefty1, primary screen, biochemical, small-molecule microarray, 635/667 nm fluorescence (AID 1153); conditions: higher = more signal;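 further: score merges spot fluorescence with signal-to-noise ratio from the scanned slide images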
[3] = PSAC antagonists in infected red cells, primary screen, cell-based, P. falciparum Indochina, OD700, 1 h (AID 1154); conditions: P. falciparum Indochina infected RBC osmotic lysis, higher = more signal, called active from +8 up or from −8 down
[4] = PSAC antagonists in infected red cells, primary screen, cell-based, P. falciparum Indochina, OD700, 2 h (AID 1155);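 further: lysis reports solute entry through the parasite surface anion channel PSAC; channel blockers reduce lysis of infected cells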; conditions: P. falciparum Indochina infected erythrocytes, osmotic lysis OD700; higher = more signal, called active from +8 up or from −8 down
[5] = osmotic lysis modulators in infected erythrocytes, primary screen, PSAC antagonist project, cell-based, P. falciparum Indochina, OD700, 3 h (AID 1156); conditions: higher = more signal, called active from +8 up or from −8 down
[6] = PSAC antagonists in infected red cells, primary screen, cell-based, P. falciparum Indochina, OD700, 18 h (AID 1157); conditions: P. falciparum Indochina infected erythrocytes, osmotic lysis OD700, 18 h; higher = more signal, called active from +8 up or from −8 down
[7] = modulators of S6 phosphorylation in cells, primary screen, cell-based, A549, cytoblot, luminescence, serum-stimulated (AID 1158); conditions: A549 phospho-S6 cytoblot, 5 h, higher = more signal;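 further: serum-stimulated A549 lung adenocarcinoma cells; signal is phosphorylated S6 detected by cytoblot immunostaining with HRP secondary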
[8] = biological target: NADPH oxidase 2 (Homo sapiens) (UniProt P04839); assay: NOX2-dependent H2O2 signal modulators, primary screen, NOX inhibitor project, cell-based, HEK293-NOX2, PMA-stimulated, Amplex Red fluorescence (AID 1159); conditions: 45 min, higher = more signal, called active from +8 up or from −8 down; further: test concentration not given here
NADPH oxidase 2 (Homo sapiens), sequence (P04839 whole entry, looked up): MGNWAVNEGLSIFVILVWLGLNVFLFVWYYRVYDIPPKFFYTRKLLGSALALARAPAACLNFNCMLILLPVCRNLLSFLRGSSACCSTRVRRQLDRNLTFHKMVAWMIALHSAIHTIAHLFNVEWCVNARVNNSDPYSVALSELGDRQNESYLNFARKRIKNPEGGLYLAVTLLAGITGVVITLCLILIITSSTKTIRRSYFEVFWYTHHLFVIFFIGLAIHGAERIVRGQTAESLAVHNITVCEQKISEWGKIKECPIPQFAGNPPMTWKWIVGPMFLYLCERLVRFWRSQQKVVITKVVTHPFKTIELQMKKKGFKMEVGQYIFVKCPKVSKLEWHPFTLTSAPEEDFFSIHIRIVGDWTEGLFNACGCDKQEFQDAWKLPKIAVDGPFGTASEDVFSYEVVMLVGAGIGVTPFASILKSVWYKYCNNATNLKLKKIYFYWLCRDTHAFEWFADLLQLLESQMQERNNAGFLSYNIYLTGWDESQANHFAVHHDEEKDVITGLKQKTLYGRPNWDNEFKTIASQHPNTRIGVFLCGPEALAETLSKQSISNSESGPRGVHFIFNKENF

[9] = biological target: NADPH oxidase 4 (Homo sapiens) (UniProt Q9NPH5); assay: NOX4-dependent H2O2 signal modulators, primary screen, NOX inhibitor project, cell-based, HEK293-NOX4, tetracycline-induced, Amplex Red fluorescence (AID 1160); conditions: 45 min, higher = more signal, called active from +8 up or from −8 down
NADPH oxidase 4 (Homo sapiens), sequence (Q9NPH5 whole entry, looked up): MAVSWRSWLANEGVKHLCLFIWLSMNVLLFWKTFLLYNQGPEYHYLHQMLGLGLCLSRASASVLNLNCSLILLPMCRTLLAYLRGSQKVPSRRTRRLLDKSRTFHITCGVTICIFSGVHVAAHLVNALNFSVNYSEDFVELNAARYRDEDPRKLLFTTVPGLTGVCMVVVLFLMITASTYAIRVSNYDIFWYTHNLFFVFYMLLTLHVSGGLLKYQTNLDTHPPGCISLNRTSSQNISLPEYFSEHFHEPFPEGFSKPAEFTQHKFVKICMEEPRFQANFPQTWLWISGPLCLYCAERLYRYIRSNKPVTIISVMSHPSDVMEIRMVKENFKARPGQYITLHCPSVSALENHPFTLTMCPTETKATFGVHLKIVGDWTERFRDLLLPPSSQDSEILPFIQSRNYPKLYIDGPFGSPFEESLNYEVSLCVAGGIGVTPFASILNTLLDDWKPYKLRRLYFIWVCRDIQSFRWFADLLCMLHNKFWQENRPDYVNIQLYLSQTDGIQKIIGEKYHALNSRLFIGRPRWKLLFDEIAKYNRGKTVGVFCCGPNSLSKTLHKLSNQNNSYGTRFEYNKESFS

[10] = biological target: NADPH oxidase 5 (Homo sapiens) (UniProt Q96PH1); assay: NOX5-dependent H2O2 signal modulators, primary screen, NOX inhibitor project, cell-based, HEK293-NOX5, Amplex Red fluorescence (AID 1161); conditions: HEK293-NOX5, ionomycin, 45 min, higher = more signal
NADPH oxidase 5 (Homo sapiens), sequence (Q96PH1 whole entry, looked up): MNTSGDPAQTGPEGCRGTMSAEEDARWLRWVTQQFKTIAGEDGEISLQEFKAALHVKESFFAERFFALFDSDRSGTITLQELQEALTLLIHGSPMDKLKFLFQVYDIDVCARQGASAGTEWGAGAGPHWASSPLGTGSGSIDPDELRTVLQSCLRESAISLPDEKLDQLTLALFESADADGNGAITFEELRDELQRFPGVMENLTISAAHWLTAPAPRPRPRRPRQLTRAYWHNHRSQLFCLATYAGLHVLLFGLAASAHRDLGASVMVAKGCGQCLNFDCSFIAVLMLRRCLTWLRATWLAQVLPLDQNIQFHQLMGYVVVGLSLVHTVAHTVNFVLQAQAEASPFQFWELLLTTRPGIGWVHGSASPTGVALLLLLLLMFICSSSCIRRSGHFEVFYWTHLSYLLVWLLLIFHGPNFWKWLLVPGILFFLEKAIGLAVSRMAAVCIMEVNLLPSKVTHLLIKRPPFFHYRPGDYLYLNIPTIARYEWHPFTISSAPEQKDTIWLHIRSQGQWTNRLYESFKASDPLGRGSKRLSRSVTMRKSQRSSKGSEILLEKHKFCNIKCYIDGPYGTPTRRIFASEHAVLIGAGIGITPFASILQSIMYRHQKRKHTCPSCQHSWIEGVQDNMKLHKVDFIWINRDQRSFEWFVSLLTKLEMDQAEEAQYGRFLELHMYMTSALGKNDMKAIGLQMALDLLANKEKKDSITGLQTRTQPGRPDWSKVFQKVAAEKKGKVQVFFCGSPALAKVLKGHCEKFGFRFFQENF

[11] = A549 cell viability effects, profiling panel, calcein-AM fluorescence, 48 h, basal (AID 1162); conditions: higher = more signal; further: test concentration not given here
[12] = adipocyte viability effects, profiling panel, cell-based, 3T3-L1 adipocytes, calcein-AM fluorescence, 48 h, basal (AID 1163); conditions: 3T3-L1 adipocytes viability, higher = more signal; further: test concentration not given here
[13] = HepG2 cell viability effects, profiling panel, calcein-AM fluorescence, 48 h, basal (AID 1164); conditions: higher = more signal; further: test concentration not given here
[14] = MM1S cell viability effects, profiling panel, calcein-AM fluorescence, 48 h, basal (AID 1165); conditions: higher = more signal;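 further: viability of MM1S multiple myeloma cells under basal unstimulated conditions; test concentration not given here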
[15] = basal RPMI8226 viability, no added stimulus, profiling panel, cell-based, calcein-AM fluorescence, 48 h, PK04 Diversity Set (AID 1166); conditions: RPMI8226 myeloma viability, higher = more signal;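 further: cells grown under basal conditions without added stimulus; test concentration not given here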
[16] = basal HepG2 mitochondrial membrane potential changes, profiling panel, cell-based, JC-1 fluorescence, 24 h, 100 nL compound (AID 1167); conditions: higher = more signal; further: test concentration not given here
[17] = basal 3T3-L1 adipocyte mitochondrial potential changes, profiling panel, cell-based, JC-1 fluorescence, 3T3-L1 adipocytes, 24 h, 100 nL compound (AID 1168); conditions: JC-1 mitochondrial fluorescence, higher = more signal, called active from +8 up or from −8 down; further: test concentration not given here
[18] = basal RPMI8226 mitochondrial membrane potential changes, profiling panel, cell-based, JC-1 fluorescence, 24 h, 100 nL compound (AID 1169); conditions: RPMI8226 myeloma, JC-1 mitochondrial potential fluorescence, higher = more signal; further: test concentration not given here
[19] = basal MM1S mitochondrial membrane potential changes, profiling panel, cell-based, JC-1 fluorescence, 24 h, 100 nL compound (AID 1170); conditions: higher = more signal; further: test concentration not given here
[20] = A549 lung cancer cell viability effects, profiling panel, resazurin fluorescence, 24 h, PK04 Diversity Set (AID 1171); conditions: higher = more signal, called active from +8 up or from −8 down; further: test concentration not given here

Row | Compound | z-score [1] | composite z-score [2] | z-score [3] | z-score [4] | z-score [5] | z-score [6] | z-score [7] | z-score [8] | z-score [9] | z-score [10] | z-score [11] | z-score [12] | z-score [13] | z-score [14] | z-score [15] | z-score [16] | z-score [17] | z-score [18] | z-score [19] | z-score [20]
1 | COc1ccc([Si](C)(C)[C@@H]2[C@@H](CCn3cc([C@H](O)c4ccccc4)nn3)O[C@]3(C(=O)N(Cc4ccc(N5CCOC5=O)cc4)c4ccccc43)[C@H]2C)cc1 | 1.34 (inactive) | 0.142 | 28.2 (active) | 17.1 (active) | 1.45 (inactive) | 1.63 (inactive) | 0.0719 | 1.31 (inactive) | 2.36 (inactive) | 1.74 | -0.0046 | 0.417 | 0.215 | -1.06 | -1.3 | 1.67 | 0.00306 (inactive) | 0.417 | -0.657 | 0.595 (inactive)
2 | C=C(/C(=C/C[C@@H](OC(=O)c1ccncc1)c1ccccc1OCCO)c1cc(C(=O)OC)ccc1OC)C(C)C | 0.548 (inactive) | -0.204 | 23.6 (active) | 7.36 (inactive) | 4.04 (inactive) | 1.44 (inactive) | 1.12 | -0.295 (inactive) | -1.04 (inactive) | -1.63 | 1.36 | 0.38 | 0.92 | -3.25 | -2.11 | 2.74 | -0.158 (inactive) | 0.00511 | -1.71 | -0.108 (inactive)
3 | C=C(COC)/C(=C/C[C@@H](OC(=O)c1ccncc1)c1ccc(OCCO)cc1)c1cnc2ccccc2c1 | 0.634 (inactive) | 0.497 | 23.1 (active) | 5.56 (inactive) | 1.59 (inactive) | 1.19 (inactive) | -0.0567 | -1.17 (inactive) | -0.596 (inactive) | -1.84 | 0.101 | 1.48 | -0.0465 | -0.289 | -0.594 | 1.86 | -0.892 (inactive) | 0.674 | 0.464 | 0.549 (inactive)
4 | COc1c(C)cc(-c2cc3c(c(Cc4ccccc4)n2)[Si](C(C)C)(C(C)C)OC3)cc1C | -1.01 (inactive) | 0.0004 | 0.613 (inactive) | -0.172 (inactive) | 0.249 (inactive) | 0.189 (inactive) | -0.671 | -0.233 (inactive) | 0.243 (inactive) | 0.152 | -0.983 | -1.44 | 0.269 | -0.418 | -0.0095 | -1 | -0.737 (inactive) | 0.0185 | -0.00287 | -0.124 (inactive)
5 | CC[C@H]1C2=C3C(CC[C@H]4C(OCc5ccc(F)cc5C(F)(F)F)OC[C@](C)([C@@H]34)N(C(=O)OC(C)(C)C)C2)C2COC(=O)OCC21 (stereo not given in full) | -2.17 (inactive) | 0.513 | 1.28 (inactive) | 0.584 (inactive) | 1.63 (inactive) | 0.91 (inactive) | -0.445 | -0.582 (inactive) | -1.74 (inactive) | -1.5 | -0.195 | -0.412 | 0.478 | -2.9 | -4.68 | -0.492 | -1.41 (inactive) | -0.0899 | -1.45 | -0.186 (inactive)
